# Experimental data as given in the supplement of paper PMC8728848.
# This is one part of a sample in which the strongest signals are shown more often than they occur.
# Tests used:
# Assay in all cases: glycan array binding signal (z-score within array); higher = stronger binding
# Conditions in all cases: glycan notation: IUPAC condensed, linker removed
# [1] = biological target: Gal6S(b1-4)GlcNAc6S
# Procedure, shortened: (§1)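 From the Consortium for Functional Glycomics database, 3228 arrays were curated, keeping only those whose protein sequence was available. Binding is given as a within-array Z-score averaged across arrays sharing a protein sequence and across linkers. Negative Z-scores can be read as non-binding.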
# [2] = biological target: GalNAc(b1-4)GlcNAc6S
# Procedure, shortened: as §1
# [3] = biological target: GlcNAc(b1-2)Man(a1-3)[GlcNAc(b1-2)Man(a1-6)]Man(b1-4)GlcNAc(b1-4)[Fuc(a1-6)]GlcNAc
# Procedure, shortened: as §1
# [4] = biological target: GlcNAc(b1-2)[GlcNAc(b1-6)]Man(a1-6)[GlcNAc(b1-2)Man(a1-3)]Man(b1-4)GlcNAc(b1-4)GlcNAc
# Procedure, shortened: as §1
# [5] = biological target: GlcNAc(b1-2)[GlcNAc(b1-6)]Man(a1-6)[GlcNAc(b1-2)Man(a1-3)]Man(b1-4)GlcNAc(b1-4)[Fuc(a1-6)]GlcNAc
# Procedure, shortened: as §1
# [6] = biological target: GlcNAc(b1-3)Gal(b1-4)GlcNAc(b1-3)Gal(b1-4)GlcNAc
# Procedure, shortened: as §1
# [7] = biological target: GlcNAc(b1-3)Gal(b1-4)GlcNAc(b1-3)Gal(b1-4)GlcNAc(b1-2)[GlcNAc(b1-3)Gal(b1-4)GlcNAc(b1-3)Gal(b1-4)GlcNAc(b1-6)]Man(a1-6)[GlcNAc(b1-3)Gal(b1-4)GlcNAc(b1-3)Gal(b1-4)GlcNAc(b1-2)Man(a1-3)]Man(b1-4)GlcNAc(b1-4)[Fuc(a1-6)]GlcNAc
# Procedure, shortened: as §1
# [8] = biological target: GlcNAc(b1-3)Gal(b1-4)GlcNAc(b1-3)Gal(b1-4)GlcNAc(b1-3)Gal(b1-4)GlcNAc(b1-2)Man(a1-3)[GlcNAc(b1-3)Gal(b1-4)GlcNAc(b1-3)Gal(b1-4)GlcNAc(b1-3)Gal(b1-4)GlcNAc(b1-2)Man(a1-6)]Man(b1-4)GlcNAc(b1-4)GlcNAc
# Procedure, shortened: as §1
# [9] = biological target: GlcNAc(b1-3)Gal(b1-4)GlcNAc(b1-6)[GlcNAc(b1-3)]Gal(b1-4)GlcNAc
# Procedure, shortened: as §1
# [10] = biological target: GlcNAc(b1-4)GlcNAc(b1-4)GlcNAc
# Procedure, shortened: as §1
# [11] = biological target: Man(a1-2)Man(a1-6)[Man(a1-3)]Man(a1-6)[Man(a1-2)Man(a1-2)Man(a1-3)]Man(b1-4)GlcNAc(b1-4)GlcNAc
# Procedure, shortened: as §1
# [12] = biological target: Man(a1-3)[Man(a1-6)]Man(a1-6)[Man(a1-2)Man(a1-3)]Man(b1-4)GlcNAc(b1-4)GlcNAc
# Procedure, shortened: as §1
# [13] = biological target: Man(b1-4)GlcNAc
# Procedure, shortened: as §1
# [14] = biological target: Neu5Ac(a2-3)Gal(b1-3)GlcNAc(b1-2)Man
# Procedure, shortened: as §1
# [15] = biological target: Neu5Ac(a2-3)Gal(b1-3)[Fuc(a1-4)]GlcNAc
# Procedure, shortened: as §1
# [16] = biological target: Neu5Ac(a2-3)Gal(b1-3)[Fuc(a1-4)]GlcNAc(b1-3)Gal(b1-4)[Fuc(a1-3)]GlcNAc
# Procedure, shortened: as §1
# [17] = biological target: Neu5Ac(a2-3)Gal(b1-4)GlcNAc(b1-3)Gal
# Procedure, shortened: as §1
# [18] = biological target: Neu5Ac(a2-3)Gal(b1-4)GlcNAc(b1-6)[Gal(b1-3)]GalNAc
# Procedure, shortened: as §1
# [19] = biological target: Neu5Ac(a2-6)Gal(b1-4)Glc
# Procedure, shortened: as §1
# [20] = biological target: Neu5Ac(a2-6)Gal(b1-4)GlcNAc(b1-2)Man(a1-3)[Man(a1-6)]Man(b1-4)GlcNAc(b1-4)GlcNAc
# Procedure, shortened: as §1
# [21] = biological target: Neu5Ac(a2-6)Gal(b1-4)GlcNAc(b1-2)Man(a1-6)[Gal(b1-4)GlcNAc(b1-2)Man(a1-3)]Man(b1-4)GlcNAc(b1-4)GlcNAc
# Procedure, shortened: as §1
# [22] = biological target: Neu5Ac(a2-6)Gal(b1-4)GlcNAc(b1-3)Gal(b1-4)GlcNAc
# Procedure, shortened: as §1
# [23] = biological target: Neu5Ac(a2-6)Gal(b1-4)GlcNAc(b1-3)Gal(b1-4)GlcNAc(b1-3)GalNAc
# Procedure, shortened: as §1
# [24] = biological target: Neu5Ac(a2-8)Neu5Ac(a2-3)Gal(b1-3)GalNAc(b1-4)[Neu5Ac(a2-3)]Gal(b1-4)Glc
# Procedure, shortened: as §1
# [25] = biological target: Neu5Ac9Ac(a2-3)Gal(b1-4)GlcNAc
# Procedure, shortened: as §1
# [26] = biological target: Neu5Gc(a2-3)Gal(b1-3)GlcNAc
# Procedure, shortened: as §1
# [27] = biological target: Neu5Gc(a2-3)Gal(b1-4)GlcNAc(b1-3)Gal(b1-4)GlcNAc(b1-2)Man(a1-3)[Neu5Gc(a2-3)Gal(b1-4)GlcNAc(b1-3)Gal(b1-4)GlcNAc(b1-2)Man(a1-6)]Man(b1-4)GlcNAc(b1-4)GlcNAc
# Procedure, shortened: as §1
# [28] = biological target: Neu5Gc(a2-3)Gal(b1-4)[Fuc(a1-3)]GlcNAc
# Procedure, shortened: as §1
binder,measurement,setting,value
Mermaid2 (Stilbonema majum) (protein) MGSSHHHHHHSSGLVPRGSHMAASGWLRSPQGTVVKLYRRSLSWSKADEFCKDVDGRLVVDRTADMHLFLIKNVLKEKKSRVWVGLRRTAPHSRTWIWSDGTRQNEDDLNTNLWLRDEPNDAAGEEECALFMYSPWEKAWGLNDYLCRGGCRSYQFICEKGIR,glycan array binding signal (z-score),[1],-0.12
same,glycan array binding signal (z-score),[2],4.64
same,glycan array binding signal (z-score),[3],0.316
same,glycan array binding signal (z-score),[4],-0.776
same,glycan array binding signal (z-score),[5],-0.217
same,glycan array binding signal (z-score),[6],-0.357
same,glycan array binding signal (z-score),[7],0.522
same,glycan array binding signal (z-score),[8],-0.346
same,glycan array binding signal (z-score),[9],-0.719
same,glycan array binding signal (z-score),[10],0.454
same,glycan array binding signal (z-score),[11],-0.4
same,glycan array binding signal (z-score),[12],0.111
same,glycan array binding signal (z-score),[13],5.41
same,glycan array binding signal (z-score),[14],-0.619
same,glycan array binding signal (z-score),[15],-0.173
same,glycan array binding signal (z-score),[16],3.06
same,glycan array binding signal (z-score),[17],-0.777
same,glycan array binding signal (z-score),[18],6.1
same,glycan array binding signal (z-score),[19],-0.397
same,glycan array binding signal (z-score),[20],-0.03
same,glycan array binding signal (z-score),[21],-0.551
same,glycan array binding signal (z-score),[22],-0.49
same,glycan array binding signal (z-score),[23],-0.709
same,glycan array binding signal (z-score),[24],-0.435
same,glycan array binding signal (z-score),[25],-0.505
same,glycan array binding signal (z-score),[26],-0.34
same,glycan array binding signal (z-score),[27],-0.883
same,glycan array binding signal (z-score),[28],3.71
